Shown are actives, neighbours in structure and some others; about 3.3% of the full set was active somewhere.
HttQ103 aggreg: mutant huntingtin aggregation inhibition; PC12 HttQ103-GFP aggregates, Acumen cytometry, 40 h; Potency, µM (series often up to 46.1 µM), without a hit: top-dose activity change, negative = inhibition, hits mostly inhibitors; 1.1% of 220,000 active; AID 1688; also: potency is read from the fitted curve at half-maximal effect; % is scaled to controls: 0 for no effect and ±100 for the full control effect; nearly all actives have a fitted effect of over 60% in size
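PC12 cells stably carrying ecdysone-inducible HTT exon 1 Q103–GFP were induced with tebufenozide (100 nM final) and treated with library compounds in titration. GFP aggregates in lysates were counted by laser scanning cytometry.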
PNC inhibitor: perinucleolar compartment assembly inhibition; PC3M PTB-GFP, PNC prevalence imaging, 16 h; hits give low values; activity change (PNC), negative = inhibition, % at 10 µM; 3.1% of 140,000 active;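 active = readout at or below -70, meaning at least 70% loss of cells showing the perinucleolar compartment, a nuclear body marking cancer cells; inconclusive = readout between -30 and a set limit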;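 also: plate controls were DMSO wells for no effect and camptothecin positive control wells for full effect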
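PC3M cells stably expressing PTB-GFP, 750–1000 cells/well, treated 16 h at 37 °C with compound (23 nl of library stock), in duplicate. After paraformaldehyde fixation and Hoechst stain, imaged at 20x; PNC prevalence scored by image analysis.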
12-hLO inh: inhibitors of human 12-lipoxygenase (ALOX12); P18054; Potency, µM (titrated, usually from 57.1 µM), for inactives: at the highest dose activity change, negative = inhibition, most hits filed as inhibitors; 0.12% of 150,000 active; purified 12-hLO, xylenol orange hydroperoxide absorbance; also: potency is read from the fitted curve at half-maximal effect; % is scaled to controls: 0 for no effect and ±100 for the full control effect; nearly all actives have a fitted effect of over 55% in size
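Hydroperoxide formation by human 12-lipoxygenase from 40 uM arachidonic acid was followed colorimetrically via ferric-xylenol orange complex, using the 573/405 nm absorbance ratio. Enzyme concentration was 150 nM, with 30 min reaction at room temperature.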
NPSR antag: blocks cAMP signaling of the human neuropeptide S receptor; Potency, µM (top dose mostly 38.3 µM), for inactives: at the top dose activity change, negative = inhibition, actives largely listed as inhibitors; Q6W5P4; CHO-NPSR cells, cAMP TR-FRET, antagonist mode; 1% of 220,000 active; also: potency is read from the fitted curve at half-maximal effect; % is scaled to controls: 0 for no effect and ±100 for the full control effect; nearly all actives have a fitted effect of over 50% in size
Target sequence (Q6W5P4 whole entry, looked up): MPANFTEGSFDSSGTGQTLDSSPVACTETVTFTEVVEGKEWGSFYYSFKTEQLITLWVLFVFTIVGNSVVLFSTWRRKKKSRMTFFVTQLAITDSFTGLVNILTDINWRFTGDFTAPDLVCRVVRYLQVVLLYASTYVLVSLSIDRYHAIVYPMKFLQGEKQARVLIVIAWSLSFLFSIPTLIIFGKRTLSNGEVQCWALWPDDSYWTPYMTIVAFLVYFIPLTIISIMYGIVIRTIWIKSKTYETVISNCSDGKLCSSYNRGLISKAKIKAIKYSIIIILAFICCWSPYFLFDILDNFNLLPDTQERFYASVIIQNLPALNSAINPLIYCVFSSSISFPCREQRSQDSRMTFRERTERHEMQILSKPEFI
IMPase inh: cell-permeable inhibitors of inositol monophosphatase (IMPase); CHO-M1 cells, IP1 accumulation, HTRF TR-FRET ratio; inhibition (IP1 accumulation), % at 46.1 µM; 120,000 tested, under 10 active; active = well fitted curve in the direction sought with a large enough effect in the signal ratio, not every such curve was filed as active; inconclusive = small, poorly fitted or top-dose-only effect, or a change in a side signal; inactive = no such curve, though single readings can be large or run the other way; the % refers to the signal ratio;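 also: cells stimulated with carbachol in lithium chloride buffer; plate controls were DMSO basal wells for no effect and reference inhibitor wells for full effect; higher means more IMPase inhibition seen as more IP1 and lower FRET ratio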
Target sequence (P97697 whole entry, looked up): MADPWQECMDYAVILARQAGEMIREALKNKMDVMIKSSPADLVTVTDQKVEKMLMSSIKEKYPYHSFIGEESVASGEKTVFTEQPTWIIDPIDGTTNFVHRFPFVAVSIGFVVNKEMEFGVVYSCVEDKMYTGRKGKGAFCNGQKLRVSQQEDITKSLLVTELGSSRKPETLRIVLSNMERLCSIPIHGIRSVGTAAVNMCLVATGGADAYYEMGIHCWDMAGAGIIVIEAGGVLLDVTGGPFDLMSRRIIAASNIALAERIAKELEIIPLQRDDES
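The IP-One HTRF competitive assay in carbachol-stimulated CHO-M1 cells quantifies cellular IP1. Compounds spanned up to 46 uM final, and activity is expressed as AC50 from concentration-response fits of the ratio and donor data.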
HTT ATP protect: protects HTT-Q103 PC12 cells, measured by ATP; PC12 HTT-Q103 induced, cytoprotection, ATP luminescence, 40 h; Potency, µM (highest dose often 56.4 µM), without a hit: cytoprotection (ATP increase), actives largely listed as activators; 0.14% of 230,000 active; also: potency is read from the fitted curve at half-maximal effect; % of control where 0% means no effect; nearly all actives have a fitted effect of over 45% in size
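Quantitative HTS on tebufenozide-induced (100 nM) PC12 cells expressing HTTQ103 exon 1–GFP; compounds tested as a concentration series; survival measured via cellular ATP.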
Numbers without * were called inactive; ? = inconclusive; . = no result given; [ ] = remark or other dose. Unless noted, calls follow the shape of the dose curve; as a rule, active = well fitted curve in the direction sought with a large enough effect; inconclusive = small, poorly fitted or top-dose-only effect, or another doubt; inactive = no such curve, though single readings can be large; an effect the other way counts as inactive or inconclusive.

SMILES	HttQ103 aggreg	PNC inhibitor	12-hLO inh	NPSR antag	IMPase inh	HTT ATP protect
Cc1csc(=Nc2c(C)n(C)n(-c3ccccc3)c2=O)n1Cc1ccccc1	6%[9.22 µM]	?	-1%	-15%[46.1 µM]	12	-11%
c1ccc2c(c1)ccc1ncccc12	-32%	.	0%	4%	.	1%
COc1ccc(CCN(C)CCCOc2ccc(S(=O)(=O)c3[nH]c4ccccc4c3C(C)C)cc2)cc1OC	.	.	-2%	.	4	-80%
O=c1c(Cl)c(Cl)cnn1Cc1ccccc1Cl	15%	?	-2%	6.3µM*	.	5%[0.074 µM]
NS(=O)(=O)c1ccc(N2C(=O)C(=O)/C(=C(/O)c3ccccc3)C2c2ccc(Cl)cc2)cc1 (stereo not drawn)	-17%[9.22 µM]	.	.	20%	.	-32%[10 µM]
Cc1ccc(C)c(NS(=O)(=O)c2ccc(OCC(=O)NCc3ccco3)cc2)c1	-5%	-90*	2%	-1%[46.1 µM]	0	-13%[0.074 µM]
COc1ccc(CNC(=O)CCS(=O)(=O)c2cccc3nonc23)cc1	6.3µM*	3	2%	-2%[46.1 µM]	8	3.5µM*
COc1ccccc1N1CCN(C(=O)c2oc3ccccc3c2C)CC1	7%	-5	-6%	0%[46.1 µM]	-4	8%
COc1ccc(NC(=O)Cn2cc(S(=O)(=O)Cc3ccccc3)c3ccccc32)c(OC)c1	?	16	-6%	4%	-1	-44%[10 µM]
Cc1cc2c(cc1Cl)N(C(=O)Nc1ccnc3ccccc13)CC2	.	.	-3%	-6%[46.1 µM]	-6	-17%[1.9 µM]
CC(=O)c1cnc2cc(-c3ccc(C)cc3)nn2c1C	-3%	-100*	1%	-1%[46.1 µM]	0	7%[10 µM]
COc1ccc(C(=O)Nc2nc3c(s2)CCCC3)cc1S(=O)(=O)N1CCCc2ccccc21	?	-123*	-7%	-17%	.	-1%[10 µM]
Cc1cc(C)n(-c2nc(NC(C)(C)C)nc(NC(C)(C)C)n2)n1	24%	11	1%	-4%[46.1 µM]	-22	-5%
CC(C)(C)c1ccc(/C=C/C(=O)c2ccc(NC3=NCCCS3)cc2)cc1	-3%	-1	-24%	7.9µM*	3	12%[10 µM]
O=C(O)CSc1nnc(-c2cccc(S(=O)(=O)N3CCOCC3)c2)n1-c1cccc(Cl)c1	-11%[9.22 µM]	.	.	10%	.	6%[10 µM]
CC1=Nc2ccccc2N=C(NC(=O)c2ccccc2)C1c1ccccc1 (stereo not drawn)	?	.	.	?	.	-8%
CC1=CC(c2ccccc2)n2nc(N3C(=O)c4ccccc4C3=O)nc2N1 (stereo not drawn)	-3%	-5	-3%	-14%[46.1 µM]	-2	-20%
O=C(NCc1ccncc1)c1ccc(Br)cc1	-31%	?	0%	-6%[46.1 µM]	-8	-17%[10 µM]
CCOC(=O)c1c(-c2ccc(OC)cc2)nc2nonc2c1N	?	?	-3%	9%[46.1 µM]	6	0.71µM*
Cc1cccc(CN2C(=O)N/C(=C/c3cc(C)n(-c4cc(C)ccn4)c3C)C2=O)c1	-13%	-4	-22%	16µM*	?	-21%
O=C(CCN1CCN(c2ccccc2)CC1)N/N=C/c1ccccc1O	13µM*	.	.	3%	.	-131%
NS(=O)(=O)c1cc(-c2nn[nH]n2)c(NCc2cccs2)cc1Cl	14%	.	.	.	.	-7%
CCOC(=O)CNC(=O)CSc1ncnc2c1nnn2-c1ccc(F)cc1	3%	-100*	4%	-4%[46.1 µM]	-2	-7%[10 µM]
COc1ccc(C(=O)/C=C/C(=O)N(Cc2ccccc2)C(C(=O)NC2CCCCC2)c2ccncc2)c(O)c1 (stereo not drawn)	?	-86*	-3%	-6%	.	4%[10 µM]
C[C@H]1Cc2c(COc3ccccc3)nc3c(c2CO1)CN(C(=O)c1cc(I)ccc1F)CC3	.	.	1%[11.4 µM]	.	.	-7%[10 µM]
SMILES	HttQ103 aggreg	PNC inhibitor	12-hLO inh	NPSR antag	IMPase inh	HTT ATP protect
CCc1ccc(C(=O)c2cncc(Br)c2)cc1	20µM*	-27	-12%	-9%[46.1 µM]	3	5%
Cc1nc(C)n(CC(O)COc2ccc(C(=O)c3ccccc3)cc2)n1 (stereo not drawn)	?	-95*	4%	-1%[46.1 µM]	5	11%
Cc1ccc(C)c(OCCCC(=O)Nc2ccc(N3CCOCC3)cc2)c1	1%	-84*	-14%	-6%[46.1 µM]	11	-1%[10 µM]
COc1ccc(C)cc1NS(=O)(=O)c1ccc(NC(=O)CN(c2cc([N+](=O)[O-])ccc2C)S(C)(=O)=O)cc1	6%	?	-4%	-27%	.	.
N#Cc1ccc(NC(=O)Nc2ccc(Cl)cc2)cc1	25µM*	-21	1%	-9%[46.1 µM]	23	-3%[10 µM]
Cc1[nH]c2ccc(F)cc2c1CCN(Cc1ccncc1)C(=S)Nc1cccc(F)c1	-8%	.	.	-43%	.	-16%
O=C(c1ccccc1)N1CCN(CC#Cc2ccccc2)CC1	-4%	20	-10%	-10%[46.1 µM]	-1	-6%[0.074 µM]
COc1ccc(OC)c(S(=O)(=O)Nc2ccc(O)c3ccccc23)c1	18µM*	?	-18%	-22%[46.1 µM]	14	-26%[10 µM]
Cc1c(Cl)cccc1NC(CC(=O)c1ccccc1)C(=O)O (stereo not drawn)	?	-83*	-1%	-15%	.	.
COCC(C)n1c(SCC(=O)NNC(=O)c2ccc(F)cc2)nc2ccccc2c1=O (stereo not drawn)	6%	-94*	-2%	0%[46.1 µM]	11	31%[10 µM]
COCCn1c(=O)c(-c2ccc(Cl)cc2)nc2cnc(Oc3cccc(Cl)c3)nc21	.	.	.	.	.	9%
Cc1ccc(Nc2c(-c3ccccn3)nc3cc(C)ccn23)cc1	7.9µM*	.	.	?	.	-116%
O=c1oc2cc(O)ccc2c2ccccc12	-18%	-15	-2%	5µM*	?	-9%
Cc1ccnc(NS(=O)(=O)c2cccc([N+](=O)[O-])c2)c1	-6%[9.22 µM]	.	.	12%	.	13%[10 µM]
COc1ccc(/C=N/NC(=O)c2[nH]c(C)c(C(=O)N/N=C/c3ccc(OC)cc3)c2C)cc1	19%	?	-1%	-7%	8	5%[10 µM]
COCCNS(=O)(=O)c1ccc(OCC(=O)OC)c(Cl)c1	3.2µM*	-6	-6%	-13%[46.1 µM]	-11	-31%[0.074 µM]
Cc1ccc(-n2nnnc2SCC(=O)N2CCN(C(=O)c3ccco3)CC2)c(C)c1	8%	-83*	-3%	-5%[46.1 µM]	-4	-11%[10 µM]
CCC(=O)Nc1nc2ccc(S(C)(=O)=O)cc2s1	-3%	-100*	-1%	-12%[46.1 µM]	-7	19%[10 µM]
O=C(Cc1ccccc1)Nc1sc2c(c1C(=O)Nc1ccccc1Cl)CCCC2	.	.	.	.	0	.
O=C(COc1ccc2c(c1)CCC2)N1CCc2ccccc21	-7%	-81*	-8%	-14%[46.1 µM]	9	-37%
Cc1cc2nc(C)c(Cc3ccccc3)c(=O)n2[nH]1	-14%	?	-2%	-9%[46.1 µM]	1	-7%
C=C(C)CN(CC)c1nc(N)c2c(N)nc3c(c2c1C#N)CC(=O)N3C12CC3CC(CC(C3)C1)C2	?	0	-8%	5µM*	-4	-36%
COc1ccccc1N1CCN(C(=O)c2oc3ccc(F)cc3c2C)CC1	11µM*	220	-8%	-3%	.	-13%[10 µM]
